One may read the AC50 as the concentration giving half of the maximal activity seen.

Assay [1] deals with human RAR-related Orphan Receptor gamma (RORg), RORC (gene 6097) (UniProt P51449). Nature of the assay: ATG_RORg_TRANS: Attagene TRANS-FACTORIAL HepG2 Assay for human RAR-related Orphan Receptor gamma (RORg) (AID 2283011).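 As to AC50: potency for induction of reporter transcripts above DMSO so activators.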 Put shortly: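 Chimeric RORg-Gal4 transactivation in transfected HepG2; 24 h exposure; RT-PCR/capillary electrophoresis readout of reporter mRNA, DMSO baseline.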

Assay [2] concerns the target human Retinoid X Receptor beta (RXRb), RXRB (gene 6257) (UniProt P28702). Nature of the assay: ATG_RXRb_TRANS: Attagene TRANS-FACTORIAL HepG2 Assay for human Retinoid X Receptor beta (RXRb) (AID 2283013). The gist of the method:
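Multiplexed TRANS reporter assay in HepG2; 24 h dosing; reporter mRNA by RT-PCR/CE fluorescence; gain-of-signal relative to DMSO.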

Assay [3] addresses Retinoic acid receptor RXR-alpha (Homo sapiens) (UniProt P19793). Kind of assay: ATG_RXRa_TRANS: Attagene TRANS-FACTORIAL HepG2 Assay for human Retinoid X Receptor alpha (RXRa) (AID 2283012). Put shortly: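 Cells (HepG2) carried transiently transfected GAL4-responsive reporter units. Following a 24 h chemical incubation, reporter mRNA induction was read via RT-PCR fragment analysis; DMSO served as negative control and baseline.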

The target in assay [4] is human Thyroid Receptor alpha (THRa1), THRA (gene 7067) (UniProt P10827). Nature of the assay: ATG_THRa1_TRANS: Attagene TRANS-FACTORIAL HepG2 Assay for human Thyroid Receptor alpha (THRa1) (AID 2283014). Put shortly:
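Measured here is mRNA from a GAL4-UAS reporter in transfected HepG2 cells carrying a Gal4-fused receptor, 24 h post-dose. DMSO served as negative control and baseline.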

Read-out in assay [5]: E-selectin (Homo sapiens) (UniProt P16581)
Nature of the assay: BSK_3C_Eselectin: BioMAP Diversity Plus: 3C Assay for Eselectin Biomarker Activity (AID 2283015; active = hit-call score of the fitted dose curve at least 0.9, where 1 is the maximum; inactive = score below 0.9;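 as to outcome: cell surface E-selectin protein quantified by ELISA 24 h after dosing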). The settings on record: primary human endothelial cells (HUVEC); actives raise or lower the signal. Put shortly: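 Endpoint derived by bidirectional fitting against DMSO vehicle; signal is ELISA-detected E-selectin from primary HUVEC at 24 h post-dosing, with parallel SRB staining (0.1% SRB, 560 nm) flagging cytotoxicity.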

Read-out in assay [6]: Interleukin-1 alpha (IL1a), IL1A (gene 3552)
Kind of assay: BSK_BE3C_IL1a: BioMAP Diversity Plus: BE3C Assay for Interleukin-1 alpha (IL1a) Biomarker Activity (AID 2283016; active = hit-call score of the fitted dose curve at least 0.9, where 1 is the maximum; inactive = score below 0.9). The settings on record: primary human bronchial epithelial cells; actives raise or lower the signal. The gist of the method:
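Cultures of primary human bronchial epithelial cells receive test chemical. After 24 h, IL-1a is quantified by ELISA, while parallel wells are fixed in TCA and SRB-stained for total protein. Changes in either direction are fitted relative to DMSO.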

Read-out in assay [7]: Monocyte Chemoattractant Protein-1 (MCP1), CCL2 (gene 6347)
Nature of the assay: BSK_3C_MCP1: BioMAP Diversity Plus: 3C Assay for Monocyte Chemoattractant Protein-1 (MCP1) Biomarker Activity (AID 2283017; active = hit-call score of the fitted dose curve at least 0.9, where 1 is the maximum; inactive = score below 0.9). Conditions: primary human endothelial cells (HUVEC); actives raise or lower the signal. The gist of the method: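 Using human vascular primary endothelium, researchers measured MCP-1 by ELISA 24 h after treatment, with DMSO serving as negative control for bidirectional fitting.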

Read-out in assay [8]: Human Leukocyte Antigen - DR isotype (HLADR), HLA-DRA (gene 3122)
Kind of assay: BSK_3C_HLADR: BioMAP Diversity Plus: 3C Assay for Human Leukocyte Antigen - DR isotype (HLADR) Biomarker Activity (AID 2283019; active = hit-call score of the fitted dose curve at least 0.9, where 1 is the maximum; inactive = score below 0.9;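 as to outcome: ELISA of cell-surface HLA-DR on HUVEC 24 h after dosing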). The settings on record: primary human endothelial cells (HUVEC); actives raise or lower the signal. The gist of the method: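 Compound added to primary HUVEC cultures, 24 h incubation, then HLA-DR determined by ELISA; endpoint derived by bidirectional fitting relative to DMSO negative control.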

Read-out in assay [9]: Interleukin-8 (IL8), CXCL8 (gene 3576)
Kind of assay: BSK_3C_IL8: BioMAP Diversity Plus: 3C Assay for Interleukin-8 (IL8) Biomarker Activity (AID 2283020; active = hit-call score of the fitted dose curve at least 0.9, where 1 is the maximum; inactive = score below 0.9). Conditions: primary human endothelial cells (HUVEC); actives raise or lower the signal. The gist of the method: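 Human vascular endothelial cells (umbilical vein) in the 3C system; IL-8 level detected by ELISA at 24 h post-dose, with DMSO as baseline.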

Read-out in assay [10]: Monokine induced gamma interferon (MIG), CXCL9 (gene 4283)
Kind of assay: BSK_3C_MIG: BioMAP Diversity Plus: 3C Assay for Monokine induced gamma interferon (MIG) Biomarker Activity (AID 2283021; active = hit-call score of the fitted dose curve at least 0.9, where 1 is the maximum; inactive = score below 0.9;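 as to AC50: MIG protein level measured by immunoassay in the treated endothelial cultures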). The settings on record: primary human endothelial cells (HUVEC); actives raise or lower the signal. Put shortly: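 After 24 h of treatment, human umbilical vein endothelial cultures (3C system) had their MIG biomarker level determined by ELISA, with DMSO serving as negative control.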

Records with an inconclusive call do not appear. The source made the active and inactive calls. The calls were made as follows, unless noted: active = hit-call score of the fitted dose curve at least 0.9, where 1 is the maximum; inconclusive = response in the unintended direction; inactive = score below 0.9.

Sequence of human Thyroid Receptor alpha (THRa1), THRA (gene 7067) (P10827 whole entry, looked up, the tested form may be a part): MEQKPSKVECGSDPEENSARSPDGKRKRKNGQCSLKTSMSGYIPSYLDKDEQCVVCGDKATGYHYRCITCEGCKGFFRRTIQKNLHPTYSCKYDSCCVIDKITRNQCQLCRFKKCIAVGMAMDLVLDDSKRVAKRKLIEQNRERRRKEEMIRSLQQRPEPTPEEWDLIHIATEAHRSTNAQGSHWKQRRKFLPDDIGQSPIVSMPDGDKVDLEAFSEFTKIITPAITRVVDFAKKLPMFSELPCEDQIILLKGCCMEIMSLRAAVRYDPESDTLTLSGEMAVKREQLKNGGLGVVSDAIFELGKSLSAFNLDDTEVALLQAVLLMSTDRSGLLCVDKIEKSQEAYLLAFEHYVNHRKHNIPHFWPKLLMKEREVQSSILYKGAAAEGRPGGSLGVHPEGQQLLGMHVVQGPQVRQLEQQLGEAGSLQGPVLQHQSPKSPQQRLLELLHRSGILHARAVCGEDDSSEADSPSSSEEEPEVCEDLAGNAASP
Sequence of human RAR-related Orphan Receptor gamma (RORg), RORC (gene 6097) (P51449 whole entry, looked up, the tested form may be a part): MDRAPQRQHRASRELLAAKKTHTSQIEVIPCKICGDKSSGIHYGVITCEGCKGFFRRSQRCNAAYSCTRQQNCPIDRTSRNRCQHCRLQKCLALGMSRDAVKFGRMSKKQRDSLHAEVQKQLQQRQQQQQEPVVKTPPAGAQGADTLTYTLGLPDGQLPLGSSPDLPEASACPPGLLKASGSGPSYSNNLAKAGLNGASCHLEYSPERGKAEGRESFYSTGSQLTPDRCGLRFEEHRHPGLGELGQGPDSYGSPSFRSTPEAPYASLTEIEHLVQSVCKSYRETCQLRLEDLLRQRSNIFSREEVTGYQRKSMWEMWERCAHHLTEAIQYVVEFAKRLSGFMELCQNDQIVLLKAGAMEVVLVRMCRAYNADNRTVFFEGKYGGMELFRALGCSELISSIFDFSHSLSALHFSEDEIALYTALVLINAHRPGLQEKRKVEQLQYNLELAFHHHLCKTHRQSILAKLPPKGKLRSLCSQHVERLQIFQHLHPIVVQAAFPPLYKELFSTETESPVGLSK
Sequence of human Retinoid X Receptor beta (RXRb), RXRB (gene 6257) (P28702 whole entry, looked up): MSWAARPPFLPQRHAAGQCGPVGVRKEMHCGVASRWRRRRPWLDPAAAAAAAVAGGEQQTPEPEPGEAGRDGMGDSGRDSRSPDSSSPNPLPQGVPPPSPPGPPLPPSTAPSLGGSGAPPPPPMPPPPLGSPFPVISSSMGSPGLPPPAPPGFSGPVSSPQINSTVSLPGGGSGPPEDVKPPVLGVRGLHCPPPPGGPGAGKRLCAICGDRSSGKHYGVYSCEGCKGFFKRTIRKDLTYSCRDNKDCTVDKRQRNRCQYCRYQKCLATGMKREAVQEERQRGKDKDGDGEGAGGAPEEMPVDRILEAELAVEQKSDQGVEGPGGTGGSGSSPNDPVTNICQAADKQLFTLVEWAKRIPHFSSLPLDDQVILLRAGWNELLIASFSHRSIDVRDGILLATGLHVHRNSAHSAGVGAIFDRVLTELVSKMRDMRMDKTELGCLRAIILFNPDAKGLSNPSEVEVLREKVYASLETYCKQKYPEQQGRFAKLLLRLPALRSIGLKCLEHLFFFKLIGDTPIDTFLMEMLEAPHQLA
Sequence of E-selectin (Homo sapiens) (P16581 whole entry, looked up): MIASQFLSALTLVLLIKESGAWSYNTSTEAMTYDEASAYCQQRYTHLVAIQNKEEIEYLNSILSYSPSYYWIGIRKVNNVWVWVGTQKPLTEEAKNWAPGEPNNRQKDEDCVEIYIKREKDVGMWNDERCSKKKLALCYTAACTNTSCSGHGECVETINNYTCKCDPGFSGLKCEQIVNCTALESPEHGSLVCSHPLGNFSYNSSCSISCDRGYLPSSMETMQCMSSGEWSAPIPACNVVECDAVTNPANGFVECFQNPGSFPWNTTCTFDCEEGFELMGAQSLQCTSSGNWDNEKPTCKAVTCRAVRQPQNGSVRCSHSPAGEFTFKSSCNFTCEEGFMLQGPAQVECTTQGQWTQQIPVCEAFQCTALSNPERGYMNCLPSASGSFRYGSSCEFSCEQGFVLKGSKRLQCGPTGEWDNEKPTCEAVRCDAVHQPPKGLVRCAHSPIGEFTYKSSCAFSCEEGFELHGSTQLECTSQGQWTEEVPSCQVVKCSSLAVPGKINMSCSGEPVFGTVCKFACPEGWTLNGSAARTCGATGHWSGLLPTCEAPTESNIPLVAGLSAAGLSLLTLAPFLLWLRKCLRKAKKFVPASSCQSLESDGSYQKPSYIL
Sequence of Retinoic acid receptor RXR-alpha (Homo sapiens) (P19793 whole entry, looked up, the tested form may be a part): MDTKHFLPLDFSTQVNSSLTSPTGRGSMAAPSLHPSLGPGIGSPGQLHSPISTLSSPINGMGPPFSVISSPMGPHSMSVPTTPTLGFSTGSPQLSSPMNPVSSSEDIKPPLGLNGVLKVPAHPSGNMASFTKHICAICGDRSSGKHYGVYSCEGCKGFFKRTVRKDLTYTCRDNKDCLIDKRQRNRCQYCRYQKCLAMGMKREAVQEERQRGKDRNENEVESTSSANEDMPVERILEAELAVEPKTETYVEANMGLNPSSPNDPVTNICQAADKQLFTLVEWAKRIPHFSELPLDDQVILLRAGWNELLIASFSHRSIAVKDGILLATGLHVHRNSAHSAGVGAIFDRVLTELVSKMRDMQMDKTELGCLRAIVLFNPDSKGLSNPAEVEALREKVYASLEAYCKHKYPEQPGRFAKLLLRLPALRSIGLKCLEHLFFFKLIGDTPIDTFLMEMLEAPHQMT

`CC[C@H]1OC(=O)[C@H](C)[C@@H](O[C@H]2C[C@@](C)(OC)[C@@H](O)[C@H](C)O2)[C@H](C)[C@@H](O[C@@H]2O[C@H](C)C[C@H](N(C)C)[C@H]2O)[C@](C)(O)C[C@@H](C)C(=NOCOCCOC)[C@H](C)[C@@H](O)[C@]1(C)O`: the call in [1] and in assay [2] was inactive.
Turning to `Nc1ccc(-c2ccc(F)cc2)cc1`, the molecule was called inactive in assay [1], in [3], in [2] and in assay [4].
For `O=C1CCCCCN1SSN1CCCCCC1=O`, the call in [1], in assay [3], in [2] and in assay [4] was inactive.
`COc1ccc([C@@H]2CC(=O)c3c(O)cc(O[C@@H]4O[C@H](CO[C@@H]5O[C@@H](C)[C@H](O)[C@@H](O)[C@H]5O)[C@@H](O)[C@H](O)[C@H]4O)cc3O2)cc1OC`: the outcome in [1], in [3], in assay [2] and in assay [4] was inactive.
On to `CCCCCCCCCCc1ccccc1`, for which, in assay [1], the outcome was inactive. For the same molecule, the AC50 in [2] is 49.1 µM (active).
In the case of `COC(=O)/C=C\C(=O)O`, the molecule was called inactive in assay [1] and in assay [2].
Turning to `CC(=O)c1ccc[nH]1`, the call in assay [1], in [3], in assay [2] and in assay [4] was inactive.
Consider `C=CCOc1c(Br)cc(Br)cc1Br`, for which the molecule was classed as inactive in [1], in assay [4], in [9] and in [10]. Besides, the AC50 is 56.2 µM (active) in [3]; 20 µM (active) in assay [5]; 20 µM (active) in [6]; 20 µM (active) in assay [7]; 24.8 µM (active) in [8].
On to `CC(C)(C)C(=O)C=Cc1ccc(Cl)cc1`, for which the AC50 in [1] is 24.4 µM (active). Moreover, the call in assay [3] and in [4] was inactive.
In the case of `COC(=O)c1ccccc1OC`, the outcome in assay [1] and in assay [2] was inactive.
With `C=CC(=O)OCC(Br)CBr` (stereo unspecified), the concentration at half-maximal activity (AC50) in assay [1] is 176 µM (active); in assay [5] it was 20 µM (active); in [6], 20 µM (active); in assay [7], 31.8 µM (active); in assay [8] it was 5.44 µM (active); in [9], 20 µM (active). In addition, the AC50 in assay [10] was 33 µM (active). Also, the outcome in assay [3] and in [4] was inactive.
For `CCC(CO)CO`, the call in assay [1], in assay [3] and in assay [4] was inactive.
In the case of `CCOCC(=O)O`, the outcome in assay [1], in assay [3], in [2] and in [4] was inactive.
Take `CC(=O)NS(=O)(=O)c1ccc(N)cc1`: the outcome in assay [1] and in assay [2] was inactive.
On to `O=C1C(N(CO)C(=O)NCO)N(CO)C(=O)N1CO` (stereo unspecified), for which the call in assay [1] and in assay [2] was inactive.
On to `CCC(Cc1ccccc1)(C(=O)c1ccc(N2CCOCC2)cc1)N(C)C` (stereo unspecified), for which the molecule was called inactive in [1], in [3] and in assay [4].
Take `COCC(C)N` (stereo unspecified): the result in [1], in [3] and in assay [4] was inactive.
Take `COc1ccc2nc(N)sc2c1`: the molecule was called inactive in assay [1], in assay [3], in assay [5], in assay [6], in assay [7] and in assay [8]. The outcome in [9] and in assay [10] was inactive.
Take `CCCOCCOCCOCCO`: the outcome in [1] and in [2] was inactive.
Consider `CCCCC(CC)COCC1CO1` (stereo unspecified), for which the outcome in assay [1], in assay [3], in [2], in assay [4], in assay [5] and in [6] was inactive. The outcome in [7], in assay [8], in [9] and in [10] was inactive.
Regarding `Cc1cc(C)c(C)c(C)c1`, the result in assay [1] and in assay [2] was inactive.
As to `C1=Cc2ccccc2C1`, the call in [1] and in assay [2] was inactive.
On to `CC=C1CC2C=CC1C2` (stereo unspecified), for which the molecule was called inactive in assay [1], in assay [3] and in [4].
In the case of `CCCCC/C=C\C/C=C\CCCCCCCC(=O)OC`, the result in [1], in assay [3] and in [9] was inactive. Besides, the AC50 was 29.6 µM (active) in [5]; 20 µM (active) in assay [6]; 34.4 µM (active) in [7]; 28.7 µM (active) in assay [8]; 31.4 µM (active) in assay [10].
As to `Cc1ccc(OC(=O)CC(C)C)cc1`, the call in [1], in assay [3] and in [4] was inactive.
For the molecule `C=CCOCC(O)CCl` (stereo unspecified), the molecule was called inactive in assay [1], in assay [3], in assay [5], in assay [6], in [7] and in assay [8]. Moreover, the result in assay [9] and in assay [10] was inactive.
Consider `CCOC(=O)CC(C(C)=O)C(C)=O`, for which the result in assay [3] was inactive.
On the same count and under the same terms, in the case of `CC(=O)CC(N)=O` it was “inactive”.
Take `OCCCS`: the molecule was called inactive in assay [1] and in assay [2].
For the molecule `CC(=O)[C@H]1[C@H](C#N)C[C@H]2[C@@H]3CC=C4C[C@@H](O)CC[C@]4(C)[C@H]3CC[C@@]21C`, the molecule was classed as inactive in assay [1] and in [4].
On to `COCCOCCOCCOCCOC`, for which the molecule was called inactive in assay [3].
On the same count and under the same terms, in the case of `O=C(C(Cl)Cl)N1CCOC12CCCCC2` it was “inactive”; in that of `CC1=NC(C)OC1C` (stereo unspecified), “inactive”.
In the case of `[Cl][Nd]([Cl])[Cl]`, the result in [1], in [2] and in assay [4] was inactive.
`NC(=O)OCC(COC(N)=O)c1ccccc1`: the outcome in [1] and in assay [4] was inactive.
As to `O=C1C=CC(=O)O1`, the molecule was called inactive in assay [1] and in assay [4].
With `CC(CC=O)c1ccccc1` (stereo unspecified), the molecule was called inactive in [3].
On to `O=C1CCC(=O)N1Cl`, for which, in [3], the call was inactive.
As to `C=CC(=O)OCCC(=O)O`, the result in [1] and in [4] was inactive.
As for `CCOC(F)(F)C(F)(F)C(F)(F)C(F)(F)F`, in [3], the result was inactive.
Consider `O=C1CCCN1CCO`, for which the molecule was classed as inactive in assay [1], in [5], in [6], in assay [7], in assay [8] and in [9]. In addition, the result in assay [10] was inactive.
As to `CCN(CC)c1ccc(C(=O)c2ccccc2C(=O)O)c(O)c1`, the call in assay [1] and in assay [4] was inactive.
Consider `CCCCNc1ccc(NCCCC)c2c1C(=O)c1ccccc1C2=O`, for which the molecule was called inactive in [1], in assay [5], in [6], in assay [7], in assay [8] and in assay [9]. Also, the result in assay [10] was inactive.
As to `Cc1cccc(OCCOc2cccc(C)c2)c1`, the molecule was called inactive in assay [3].
